Drawing on the OligoGym collection, this text covers sensor-assay potency score (higher = more potent) for 60 sequences.

Common to all, as to test: pooled miR-30 sensor sort-seq; sequence = guide strand
What all share (details): shRNA

For experiment [1], the target named is ATP8A2.
The target in experiment [2] is AVPR1B.
The target of experiment [3] is BBC3.
Experiment [4] concerns the target BCL7A.
Experiment [5] concerns the target C11orf49.
Experiment [6] concerns the target C15orf54.
Experiment [7] has as its target C15orf58.
In experiment [8] the target is C17orf103.
For experiment [9], the target named is C16orf55.
Experiment [10] concerns the target C17orf71.
The target in experiment [11] is C1QL1.
For experiment [12], the target named is C20orf112.
For experiment [13], the target named is C1orf84.
Experiment [14] has as its target C1orf64.
Also: reference of the scale not given here.

For TTGTCTCCTGTCAACACCCATA, in [1], the sensor-assay potency score (higher = more potent) is -1.33.
With TTGAAGCCCATGTAGATCCAGG, the sensor-assay potency score (higher = more potent) in [2] is -0.752.
With TTGTCTCCGCCGCTCGTACTGT, the sensor-assay potency score (higher = more potent) in experiment [3] is -1.
For the sequence TATACAGTATCTTACAGGCTGG, the sensor-assay potency score (higher = more potent) in [3] is -0.558.
For TTGTGGAATGTGTAGCCGCAGC, the sensor-assay potency score (higher = more potent) in experiment [4] was -1.01.
With TGAGCCACACTTCTCGTCCTTG, in experiment [4], the sensor-assay potency score (higher = more potent) is -0.721.
Consider TAACACTAGGGTAAACCCCTGG, for which the sensor-assay potency score (higher = more potent) in experiment [5] was -0.37.
Still for that read-out and setting: the same measure for TTTTGCAAGTGAAATCATCTTC: 0.664.
For TTCAGTTTGTGACTTTTGCTGG, in [6], the sensor-assay potency score (higher = more potent) came out at 0.098.
On to AACAACAACAAGAATATCCTGC, for which the sensor-assay potency score (higher = more potent) in experiment [6] amounted to 0.568.
Sequence TCTTGTTGAAGTTGAACTGTAC returned a sensor-assay potency score (higher = more potent) in [7] of 0.172.
In the case of TACTTCTGGATGTACCAGCAGG, in experiment [8], the sensor-assay potency score (higher = more potent) was -1.01.
TTATCAAGGACTCCAAGTCAGG: the sensor-assay potency score (higher = more potent) in experiment [7] is -1.43.
With TTACATCAGGTTTCTCTTCCAG, the sensor-assay potency score (higher = more potent) in experiment [9] is 0.199.
For TTGAGCCGGACAGTGAACTGGC, in experiment [8], the sensor-assay potency score (higher = more potent) is -0.109.
For the sequence TGAAGTTGAACTGTACAGGGTC, the sensor-assay potency score (higher = more potent) in [7] is 0.667.
Take ACGTACTTCTGGATGTACCAGC: the sensor-assay potency score (higher = more potent) in experiment [8] is -1.62.
Turning to TAGTATAATAAAGTTATGCTAC, in experiment [6], the sensor-assay potency score (higher = more potent) is -0.835.
Consider TTTTGGAACTGAATAGGTGGAT, for which the sensor-assay potency score (higher = more potent) in experiment [9] was -0.336.
In the case of TAGATTTTGGAACTGAATAGGT, in experiment [9], the sensor-assay potency score (higher = more potent) is -0.346.
TTGAAGTTGAACTGTACAGGGT: the sensor-assay potency score (higher = more potent) in experiment [7] is 0.153.
Take TGGACTTTTGCTTTACATCAGG: in experiment [9], the sensor-assay potency score (higher = more potent) is -1.63.
Same read-out and setting: the same measure for TTAGATTTTGGAACTGAATAGG: -0.116.
As to TGCCTGTACGTCTTCTGCCTGG, in [7], the sensor-assay potency score (higher = more potent) is -0.932.
Same read-out and setting: the figure for AACATTGAAAGCTTCACCGTCC is 0.994.
As to TCATAGAGCAGGACGGCCCGGT, in experiment [8], the sensor-assay potency score (higher = more potent) was -0.156.
On to TGTCAGGCTGCTGAAGTCCTGG, for which the sensor-assay potency score (higher = more potent) in experiment [7] was -0.843.
Consider TTTGGAACTGAATAGGTGGATC, for which the sensor-assay potency score (higher = more potent) in experiment [9] is -0.304.
As for TAACTCTGAGTCTGTTCCCAGT, in [8], the sensor-assay potency score (higher = more potent) was -0.884.
Consider TTCCTTTACATTTATAACCATT, for which the sensor-assay potency score (higher = more potent) in experiment [6] is -1.28.
On to TCTCCTTAGATTTTGGAACTGA, for which the sensor-assay potency score (higher = more potent) in experiment [9] is -0.0429.
For TTCACCTTCTTGAAGAACCTGC, the sensor-assay potency score (higher = more potent) in experiment [6] came to 0.924.
With TTCCTGGGAATGCTTCTCCATC, the sensor-assay potency score (higher = more potent) in [9] was -1.49.
For TTATTTGAAAGGGACATCTGTT, in experiment [6], the sensor-assay potency score (higher = more potent) was -0.498.
Consider TTCTCCATCAACTTCTCCTTAG, for which the sensor-assay potency score (higher = more potent) in experiment [9] was -0.561.
In turn, TTGAAAGGGACATCTGTTGGAT gave a sensor-assay potency score (higher = more potent) in experiment [6] of 0.0555.
With TTCAAGATCAAACTAGGCCATG, the sensor-assay potency score (higher = more potent) in [6] was -1.17.
For TGTACCAGCAGGTGAGATGGGC, the sensor-assay potency score (higher = more potent) in experiment [8] is -0.507.
For TATACTTATTCTCACATCCTTT, in [6], the sensor-assay potency score (higher = more potent) is -0.462.
Regarding TATTTGAACATATAAGATGTTA, the sensor-assay potency score (higher = more potent) in [6] is -0.68.
As to TTTGGGTCTGTAGCTCCCGTAG, in experiment [7], the sensor-assay potency score (higher = more potent) was -1.43.
For TGGGACCTCGGTGTGCTGCAGG, the sensor-assay potency score (higher = more potent) in experiment [8] is -1.5.
ATTGAAAGCTTCACCGTCCTTT returned a sensor-assay potency score (higher = more potent) in [7] of 0.575.
In the case of TCTTCTTGCAGCAGAGTCCCAG, in experiment [7], the sensor-assay potency score (higher = more potent) was -0.775.
For TTAAGCAATGAGCTCAATCTAG, the sensor-assay potency score (higher = more potent) in experiment [6] was -0.475.
As to TAGGCGTCTGCTGTACTGGGGT, in [9], the sensor-assay potency score (higher = more potent) worked out at 0.489.
With TTCTCTGCTGGTCACTCCCGCT, in experiment [9], the sensor-assay potency score (higher = more potent) is -1.51.
Same read-out and setting: the same measure for TTATAGGCGTCTGCTGTACTGG: -0.778.
With ATCTTGTTGAAGTTGAACTGTA, the sensor-assay potency score (higher = more potent) in [7] was -0.903.
In the case of TTCTGTAGGCACTACATTCTGG, in experiment [6], the sensor-assay potency score (higher = more potent) was -0.0345.
Take TTCATCTTCAGCTCTAGTCCTG: the sensor-assay potency score (higher = more potent) in experiment [10] stood at 0.0154.
For the sequence TAGGTGAAAAAGTAGGTGCCGG, in [11], the sensor-assay potency score (higher = more potent) was -0.205.
For TCGTCATCATCTGCCGTCGGGG, in [12], the sensor-assay potency score (higher = more potent) is -1.61.
In the case of TTCCTGTTCAGACAGCATCTCC, the sensor-assay potency score (higher = more potent) in [13] was -0.954.
TTCATCAAACAAGATCTCCCCT registered a sensor-assay potency score (higher = more potent) in [13] of 0.55.
Still for that read-out and setting: the same measure for TTCATTAACAGGAACACCTGCC: 0.858.
For the sequence TCAATAACAAAAGTCAGGTGAG, the sensor-assay potency score (higher = more potent) in experiment [14] is -0.224.
TTCTTGTCTCGCTCTCACAGGC: in experiment [12], the sensor-assay potency score (higher = more potent) was -0.87.
On the same count and under the same terms, the figure for TTGATGGAATCGTAGCTCCCAG is -1.02.
Take TAGCCTCGGGAACCTCCTGGGG: in experiment [14], the sensor-assay potency score (higher = more potent) is -1.66.
